Laboratory results from PubChem BioAssay (Tox21).
Several values for one entry are separate records, joined by “and”; a condition that tells them apart may be missing. Equal values may be shown once. Results filed as inconclusive are left out. Entries that show only a call come without a potency. Some structures have more than one record in an assay (separate samples or runs), and their calls can disagree. Activity calls are given as the source filed them. Unless noted, calls come from the whole dose curve; as a rule, active = well fitted cell-killing curve with a large enough effect in the repeat runs; inconclusive = weak or mixed curves, or effect the other way; inactive = no such curve, though single readings can be large or run the other way.

assay: qHTS assay to identify small molecule agonists of the endoplasmic reticulum stress response signaling pathway (AID 1159516; active = well fitted activation curve with a large enough effect in the signal ratio in the repeat runs, not every such curve was filed as active; the % refers to the signal ratio); settings: ESRE-bla HeLa, ER stress beta-lactamase reporter, 5 h; series mostly up to 61 µM; activation: at the top concentration
How it was run: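 Using a HeLa line with an ESRE-driven beta-lactamase gene, agonist activity was measured by FRET substrate fluorescence (460 and 530 nm emission) after cells were treated with compounds for 5 hr at 37 C and 5% CO2.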

Compound	Potency	activation
COC(=O)Nc1nc2ccc(S(=O)c3ccccc3)cc2[nH]1 (configuration not stated)	inactive	
OC[C@H]1O[C@@H]2O[C@H]3[C@H](O)[C@@H](O)[C@@H](O[C@H]4[C@H](O)[C@@H](O)[C@@H](O[C@H]5[C@H](O)[C@@H](O)[C@@H](O[C@H]6[C@H](O)[C@@H](O)[C@@H](O[C@H]7[C@H](O)[C@@H](O)[C@@H](O[C@H]8[C@H](O)[C@@H](O)[C@@H](O[C@H]1[C@H](O)[C@H]2O)O[C@@H]8CO)O[C@@H]7CO)O[C@@H]6CO)O[C@@H]5CO)O[C@@H]4CO)O[C@@H]3CO		2.2% (inactive)
COC(C)COC(C)COC(C)CO (configuration not stated)		-0.483% (inactive)
Nc1ncnc2nc[nH]c12	inactive	
OCCO	inactive	
CCCCOCCOCCO	inactive	
Cc1c(C(N)=O)cc([N+](=O)[O-])cc1[N+](=O)[O-]	inactive	
COc1ccc(C(=O)CC(=O)c2ccc(C(C)(C)C)cc2)cc1		3.98% (inactive)
CC(=O)C1(C)CC2=C(CCCC2(C)C)CC1C (configuration not stated)		-1.1% (inactive)

assay: qHTS assay to identify small molecule agonists of the endoplasmic reticulum stress response signaling pathway - cell viability counter screen (AID 1159517; calls by dose curve; note: nearly all actives have a fitted effect of over 50% in size; note: potency is the fitted concentration of half-maximal effect;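 for activity change, negative = cytotoxicity: HeLa cells carrying an ER stress response element beta-lactamase reporter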); settings: ESRE-bla HeLa viability, CellTiter-Glo luminescence, 5 h; series mostly up to 61 µM; activity change, negative = cytotoxicity: at the top concentration
How it was run: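 Cytotoxicity of test compounds toward ESRE-bla HeLa cells was assessed after 5 hr exposure. The luminescent CellTiter-Glo signal was measured 30 min after reagent addition.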

Compound	activity change, negative = cytotoxicity	Potency
C#C[C@]1(O)CC[C@H]2[C@@H]3CCC4=Cc5oncc5C[C@]4(C)[C@H]3CC[C@@]21C	-6.79% (inactive)	
c1ccc2sc(SSN3CCOCC3)nc2c1	-2.08% (inactive)	
Nc1ncn([C@@H]2O[C@H](CO)[C@@H](O)[C@H]2O)c(=O)n1	-14.4% (inactive)	
CN(C)CCN(Cc1cccs1)c1ccccn1		inactive
CC(C)(C)NC(=O)[C@H]1CC[C@H]2[C@@H]3CC[C@H]4NC(=O)C=C[C@]4(C)[C@H]3CC[C@]12C		inactive
CCCCC(CC)COCC1CO1 (configuration not stated)		inactive
CC(=O)Oc1ccccc1C(=O)Nc1ncc([N+](=O)[O-])s1		889 nM (active) and inactive
c1cc(-c2ccncc2)ccn1		inactive
NC=O		inactive
c1ccc2cc(Nc3ccc(Nc4ccc5ccccc5c4)cc3)ccc2c1		inactive
O=C(Nc1ccc(Cl)cc1)Nc1ccc(Cl)c(Cl)c1	-10% (inactive)	
Nc1ccc(Nc2ccccc2)cc1		inactive
Nc1ncnc2nc[nH]c12	-17% (inactive)	
Cc1c(C(N)=O)cc([N+](=O)[O-])cc1[N+](=O)[O-]		inactive
CC(=O)C1(C)CC2=C(CCCC2(C)C)CC1C (configuration not stated)	-14.6% (inactive)	
OC1CCCCCCCCCCC1		inactive
CCCCc1oc2ccccc2c1C(=O)c1cc(I)c(OCCN(CC)CC)c(I)c1		39.2 µM (active)
Cc1c(OCC(F)(F)F)ccnc1CS(=O)c1nc2ccccc2[nH]1 (configuration not stated)		inactive
O=CCCCC=O		54.9 µM (active)
NNc1ccc(C(=O)O)cc1		inactive
O=Cc1ccccc1O		inactive
Cc1cccc(N(C)C(=S)Oc2ccc3ccccc3c2)c1		inactive
Cc1cc2nc3c(=O)[nH]c(=O)nc-3n(C[C@H](O)[C@H](O)[C@H](O)CO)c2cc1C		inactive
CC(=O)O[C@]1(C(C)=O)CC[C@H]2[C@@H]3C=C(Cl)C4=CC(=O)[C@@H]5C[C@@H]5[C@]4(C)[C@H]3CC[C@@]21C		inactive

assay: qHTS assay to identify small molecule antagonists of the retinoid-related orphan receptor gamma (ROR-gamma) signaling pathway - cell viability counter screen (AID 1159520); settings: Tet-on RORgamma CHO cells viability, ATP luminescence, 16 h; series mostly up to 92.4 µM; activity, negative = cytotoxicity: at the top concentration; note: nearly all actives have a fitted effect of over 50% in size; note: potency is the fitted concentration of half-maximal effect
How it was run: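 Tet-on ROR gamma CHO cells (1,000/well) were plated 4 hr, given compounds in DMSO for 2 hr at 37 C, then induced with 1 uM final doxycycline for 16 hr. Viability was read as ATP by CellTiter-Glo luminescence after 30 min.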

Compound	activity, negative = cytotoxicity	Potency
C#C[C@]1(O)CC[C@H]2[C@@H]3CCC4=Cc5oncc5C[C@]4(C)[C@H]3CC[C@@]21C	-13.6% [at 42.5 µM] (inactive)	
c1ccc2sc(SSN3CCOCC3)nc2c1		27.3 µM (active)
Nc1ncn([C@@H]2O[C@H](CO)[C@@H](O)[C@H]2O)c(=O)n1		3.44 µM (active) and 4.22 µM (active)
CN(C)c1nc(N(C)C)nc(N(C)C)n1		inactive
CN(C)CCN(Cc1cccs1)c1ccccn1		inactive
CC(C)(C)NC(=O)[C@H]1CC[C@H]2[C@@H]3CC[C@H]4NC(=O)C=C[C@]4(C)[C@H]3CC[C@]12C		inactive
CCCCC(CC)COCC1CO1 (configuration not stated)		inactive
COC(=O)Nc1nc2ccc(S(=O)c3ccccc3)cc2[nH]1 (configuration not stated)	-8.38% (inactive)	
CC(=O)Oc1ccccc1C(=O)Nc1ncc([N+](=O)[O-])s1		3.93 µM (active) and 5.31 µM (active)
c1cc(-c2ccncc2)ccn1		inactive
OC[C@H]1O[C@@H]2O[C@H]3[C@H](O)[C@@H](O)[C@@H](O[C@H]4[C@H](O)[C@@H](O)[C@@H](O[C@H]5[C@H](O)[C@@H](O)[C@@H](O[C@H]6[C@H](O)[C@@H](O)[C@@H](O[C@H]7[C@H](O)[C@@H](O)[C@@H](O[C@H]8[C@H](O)[C@@H](O)[C@@H](O[C@H]1[C@H](O)[C@H]2O)O[C@@H]8CO)O[C@@H]7CO)O[C@@H]6CO)O[C@@H]5CO)O[C@@H]4CO)O[C@@H]3CO		inactive
NC=O		inactive
COC(=O)C1=C(C)NC(C)=C(C(=O)OCCN(C)Cc2ccccc2)C1c1cccc([N+](=O)[O-])c1 (configuration not stated)		60.8 µM (active)
c1ccc2cc(Nc3ccc(Nc4ccc5ccccc5c4)cc3)ccc2c1		inactive
O=C(Nc1ccc(Cl)cc1)Nc1ccc(Cl)c(Cl)c1		17.1 µM (active)
COC(C)COC(C)COC(C)CO (configuration not stated)		inactive
CC(=O)CC/C=C(\C)CCC=C(C)C		inactive
Nc1ccc(Nc2ccccc2)cc1		inactive
Nc1ncnc2nc[nH]c12		inactive
OCCO		inactive

Compound	activity, negative = cytotoxicity	Potency
O=C1OC2(c3cc(Br)c(O)c(Br)c3Oc3c2cc(Br)c(O)c3Br)c2c(Cl)c(Cl)c(Cl)c(Cl)c21		inactive
CCCCOCCOCCO		inactive
Cc1c(C(N)=O)cc([N+](=O)[O-])cc1[N+](=O)[O-]		inactive
COc1ccc(C(=O)CC(=O)c2ccc(C(C)(C)C)cc2)cc1		inactive
CCC(C)c1ccccc1O (configuration not stated)		inactive
Nc1ccccc1N		inactive
CC(=O)C1(C)CC2=C(CCCC2(C)C)CC1C (configuration not stated)		inactive
OC1CCCCCCCCCCC1		inactive
CCCCc1oc2ccccc2c1C(=O)c1cc(I)c(OCCN(CC)CC)c(I)c1		43.6 µM (active)
Cc1c(OCC(F)(F)F)ccnc1CS(=O)c1nc2ccccc2[nH]1 (configuration not stated)		inactive
O=C(c1ccccc1)c1ccccc1O		inactive
O=CCCCC=O		61.1 µM (active)
NNc1ccc(C(=O)O)cc1		inactive
O=Cc1ccccc1O		inactive
Cc1cccc(N(C)C(=S)Oc2ccc3ccccc3c2)c1	-6.89% [at 42.5 µM] (inactive)	
Cc1cc2nc3c(=O)[nH]c(=O)nc-3n(C[C@H](O)[C@H](O)[C@H](O)CO)c2cc1C		inactive
COc1cccc2c1C(=O)c1c(O)c3c(c(O)c1C2=O)C[C@@](O)(C(=O)CO)C[C@@H]3O[C@H]1C[C@H](N)[C@H](O)[C@H](C)O1		inactive and 26.6 µM (active)
CN(C)C(=N)N=C(N)N		inactive
CC(=O)O[C@]1(C(C)=O)CC[C@H]2[C@@H]3C=C(Cl)C4=CC(=O)[C@@H]5C[C@@H]5[C@]4(C)[C@H]3CC[C@@]21C		inactive
